High-throughput results from PubChem BioAssay.
Rows were chosen to be rich in hits. Some 2.9% of all compounds tested hit in one or more screens of this group.
Rtt109 Vps75: inhibitors of C. albicans Rtt109/Vps75 HAT, primary screen, biochemical, ThioGlo CoA-SH fluorescence, plate reader | Histone acetyltransferase RTT109 (Candida albicans (strain SC5314 / ATCC MYA-2876)), … | purified Rtt109/Vps75, 4 h | inhibition, % at 34.9 µM | 330,000 tested, 0.16% active;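 active = inhibition of at least 50% in every replicate; inconclusive = best replicate reaches 50% inhibition but some replicates fall short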
ABHD5-PLIN5 inh: ABHD5-PLIN5 interaction inhibitors, primary screen, cell lysate, split luciferase complementation, luminescence; Perilipin-5 (Homo sapiens) + 1-acylglycerol-3-phosphate O-acyltransferase ABHD5 (Homo …; Split G. princeps luciferase complementation, 4 h; inhibition, % at 4 µM; 360,000 tested, 0.78% active;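 active = inhibition above the mean inhibition across every tested compound plus 3 SD, cut at about 22% in these data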;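 also: 0% = DMSO only wells and the 100% control is not disclosed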
H9c2 protect: cardioprotection against H2O2-induced cell death, primary screen, uHTS, H9c2 cells, ATPLite luminescence; AID 588492, 2011; H9c2 cardiomyocytes, H2O2 injury protection, 2 h; protection from H2O2 cell death, % at 20 µM; 360,000 tested, 0.63% active;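 active = compounds giving at least 50% protection of heart cells from peroxide-induced death in the single-dose screen, raw or plate-pattern-corrected value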;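 also: 0% = DMSO wells with peroxide and 100% = DMSO wells without peroxide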
DAGLB inhibitor: DAGLB lipase inhibitors, primary screen, biochemical, fluorescence, HTS. HEK293T DAGLB membrane lysate, EnzChek fluorogenic substrate. inhibition, % at 5.17 µM. 340,000 tested, 0.059% active. AID 504411, 2011; in the data active = inhibition above about 34%;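 also: 0% = enzyme with vehicle and 100% = wells lacking enzyme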
Target sequence (Q8NCG7 whole entry, looked up): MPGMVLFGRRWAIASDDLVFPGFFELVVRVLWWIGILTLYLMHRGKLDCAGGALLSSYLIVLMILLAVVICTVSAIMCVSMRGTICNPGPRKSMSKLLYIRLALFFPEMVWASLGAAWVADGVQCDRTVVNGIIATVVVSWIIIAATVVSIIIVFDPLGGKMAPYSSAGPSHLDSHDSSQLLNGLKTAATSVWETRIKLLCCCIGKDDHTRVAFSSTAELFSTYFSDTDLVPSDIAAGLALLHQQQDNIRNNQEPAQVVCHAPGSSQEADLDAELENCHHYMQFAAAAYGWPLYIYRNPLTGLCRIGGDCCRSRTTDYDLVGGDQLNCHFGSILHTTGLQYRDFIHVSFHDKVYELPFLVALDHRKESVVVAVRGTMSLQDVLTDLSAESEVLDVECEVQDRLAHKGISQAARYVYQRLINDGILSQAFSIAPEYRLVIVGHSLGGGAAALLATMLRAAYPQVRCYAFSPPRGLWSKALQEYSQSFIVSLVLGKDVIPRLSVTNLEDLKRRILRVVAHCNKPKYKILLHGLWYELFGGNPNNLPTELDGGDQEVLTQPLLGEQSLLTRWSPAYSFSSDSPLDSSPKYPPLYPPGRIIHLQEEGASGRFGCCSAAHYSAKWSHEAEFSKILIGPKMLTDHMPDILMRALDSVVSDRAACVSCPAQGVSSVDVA
sPLA2-III inh: human group III sPLA2 inhibitors, primary screen, biochemical, QFRET, BODIPY PC-A2 liposome substrate; 370,000 tested, 0.56% active; inhibition, % at 12.2 µM; Group 3 secretory phospholipase A2 (Homo sapiens), Q9NZ20; QFRET BODIPY PC-A2 liposome hydrolysis, fluorescence;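 active = inhibition above mean plus 3 SD of compounds lying within the high and low control bounds, cut at about 19% in these data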;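 also: 0% = median of test compound wells and 100% = no enzyme DMSO wells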
Myeloid diff 2: induction of myeloid progenitor differentiation, primary screen, cell-based, flow cytometry, MLPCN library; ER-HoxA9 myeloid progenitors, lysozyme-GFP differentiation; calls only at 10 µM; 360,000 tested, 1% active;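 active = normalized GFP-positive differentiation at or above the plate's own cutoff, the solvent-only control mean plus 3 SD; inconclusive = no clear call, values can overlap the other calls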;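 also: cells exposed to compound for four days before flow analysis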
hGIII sPLA2 conf: human group III sPLA2 inhibitors, confirmation, biochemical, QFRET, triplicate. inhibition, % at 12.2 µM. shares compounds with sPLA2-III inh. recombinant hGIII-sPLA2, BODIPY PC-A2 QFRET fluorescence. 2,000 tested, 34% active. AID 743280, 2014;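 active = mean inhibition across triplicates above the hit cutoff set in the earlier primary screen, cut at about 19% in these data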;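 also: 0% = enzyme with DMSO and 100% = DMSO wells lacking enzyme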
BODIPY interf: 535nm fluorescence optical interference, confirmation, artefact control for HGIII-sPLA2 inhibitor project, biochemical, QFRET. shares compounds with sPLA2-III inh. BODIPY FL product fluorescence interference. inhibition, % at 12.2 µM. 2,000 tested, 8.5% active. AID 743282, 2014;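 active = average inhibition above the solvent-only control mean plus 3 SD, cut at about 6% in these data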;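 also: 0% = DMSO with substrate plus product and 100% = DMSO with substrate alone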
535nm interf DR: 535nm fluorescence optical interference, dose response, artefact control for HGIII-sPLA2 inhibitor project, biochemical, QFRET; shares compounds with sPLA2-III inh; BODIPY FL product fluorescence interference, cell-free; IC50, µM; 240 tested, under 10 active;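 active = IC50 at or below 10 µM; inactive = IC50 above 10 µM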
Numbers without * were called inactive; i = inactive; ? = inconclusive; / = no result given.

SMILES	Rtt109 Vps75	ABHD5-PLIN5 inh	H9c2 protect	DAGLB inhibitor	sPLA2-III inh	Myeloid diff 2	hGIII sPLA2 conf	BODIPY interf	others
CCOC(=O)CNC(=O)CSc1nc2ccccc2c(=O)n1-c1ccc(Cl)cc1	/	/	/	/	0	/	/	/
CCc1ccccc1NC(=S)NC1CC2CCC(C1)N2Cc1ccco1 (stereo unspecified)	40	4	-3	2	21*	i	14	-8
O=C(Nc1ccc(O)c2c(=O)cc(-c3ccccc3Cl)oc12)c1ccc(Cl)c(Cl)c1	7	0	2	0	7	i	/	/
NC(=O)c1cc([N+](=O)[O-])ccc1NCc1cnccn1	-2	4	9	-3	20*	i	-6	-4
S=c1[nH]nc(COc2ccccc2)n1Cc1ccccc1	-1	-1	-5	6	27*	i	19	5
O=C(NCc1ccccc1)[C@H]1CCCN1C(=O)[C@H]1CCCN1C(=O)c1ccc(Cl)cc1	/	/	/	/	22*	/	4	-9
COc1ccc(C(=O)NNC(=O)c2ccc(S(=O)(=O)N3CCOCC3)cc2)cc1	-5	-3	0	0	-2	/	/	/
NC(=S)N/N=C1\CCSc2ccc(Cl)cc21	4	-6	-6	/	30*	i	15	-6
S=c1[nH]nc(CCc2ccccc2)n1-c1ccc(Cl)cc1	1	-1	-1	7	24*	i	32*	3	535nm interf DR=>122
c1ccc2cc(Cn3ccc4ccc(-c5ccc6cc[nH]c6c5)cc43)ccc2c1	/	/	/	/	23*	/	6	10*
COP(=O)(CC(=O)O)C(CC(C)C)NC(=O)OCc1ccccc1 (stereo unspecified)	/	/	/	/	8	/	/	/
CCN1CCN(/C=N/c2nc(C)cs2)CC1	2	-19	4	-1	94*	i	6	-3
O=C(CCS(=O)(=O)c1ccccc1)N1CCCc2ccccc21	-2	-2	-2	-6	7	i	/	/
CCn1c(-c2c[nH]c3ccccc23)n[nH]c1=S	/	-4	-1	-1	24*	i	15	0
CCOC(=O)C1=C(c2ccccc2)NC(=S)NC1c1cc([N+](=O)[O-])ccc1OC (stereo unspecified)	-2	-6	3	0	23*	i	18	3
NC(c1ccccc1)c1csc(NC(=O)NCCc2ccccc2)n1 (stereo unspecified)	/	-3	12	/	25*	i	-1	-8
COc1ccccc1N(C)S(=O)(=O)c1ccc(C(=O)NNC(=O)c2ccccc2O)cc1	/	-8	33	7	20*	i	2	1
N#Cc1ccc(C(C(=O)NCc2ccccc2)n2c(=O)c(-c3cc4ccccc4[nH]3)nc3ccccc32)cc1 (stereo unspecified)	/	4	/	/	-8	i	/	/
COC(=O)c1ccc(C(=O)OC)c(NC(=O)Nc2ccc3c(c2)OCO3)c1	3	0	-2	0	10	i	/	/
Cc1csc(NC(=O)CSc2nnc3ncccn23)n1	-7	-1	2	-2	3	i	/	/
CCOc1ccc(S(=O)(=O)NCCC(=O)N2CC(C)OC(C)C2)cc1 (stereo unspecified)	7	3	0	-1	4	i	/	/
CC(Sc1ncnc2c1cnn2-c1ccccc1)C(=O)NCC1CCCO1 (stereo unspecified)	-2	0	-5	-2	2	i	/	/
COc1cc(/C=C/C(=O)Nc2nnc(C(C)(C)C)s2)cc(OC)c1OC	0	4	4	-2	-4	i	/	/
Cc1nnc(SCc2nc3ccccc3s2)n1-c1ccccc1	-1	0	-6	-2	4	i	/	/
S=c1nn[nH]c2ccccc12	-8	-1	-1	-2	23*	i	10	-1
SMILES	Rtt109 Vps75	ABHD5-PLIN5 inh	H9c2 protect	DAGLB inhibitor	sPLA2-III inh	Myeloid diff 2	hGIII sPLA2 conf	BODIPY interf	others
C=CSc1sc(Cl)c(N2CCOCC2)c1[N+](=O)[O-]	/	1	-2	4	10	i	/	/
Cc1ccc(C(=O)Nc2ccn(Cc3ccc(F)cc3)n2)o1	-5	3	1	1	9	i	/	/
Cc1ccc(NC(=S)NNC(=O)CSc2nnc(-c3ccc(Cl)cc3)n2C2CCCCC2)cc1	2	0	7	3	23*	i	30*	-8	535nm interf DR=>122
O=C1NC(=S)N/C1=C\c1cccc([N+](=O)[O-])c1	-18	-2	11	2	20*	i	-2	-3
COC(=O)CCN(C(=O)c1ccc(Cl)c([N+](=O)[O-])c1)c1ccccn1	12	-4	2	0	10	i	/	/
O=C(CNC(=O)c1ccc(Br)cc1)NC1=NCCS1	4	5	10	-3	3	i	/	/
CCN(CC)c1ccc(-c2n[nH]c(=S)n2-c2ccccc2)cc1	4	-16	-8	3	20*	i	44*	5	535nm interf DR=>122
CC(=O)N1CCCC(N2CCN(c3cccc(C(F)(F)F)c3)CC2)C1 (stereo unspecified)	0	7	-1	-3	0	i	/	/
COCCN1CCN(Cc2nc(C3(c4ccc(C)cc4)CCCC3)no2)CC1	0	7	-4	2	-2	i	/	/
COc1ccc(/C=C2\SC(N3CCc4ccccc4C3)=NC2=O)cc1	5	2	1	4	-19	i	/	/
COc1ccc(NC2CCCN(Cc3cccc4cnccc34)C2)cc1 (stereo unspecified)	4	-2	5	-8	20*	i	7	-9
COc1ccc(/C=C/C(=O)NC2=NCCS2)cc1OC	-2	-8	1	-1	-4	i	/	/
CC(C)CCNC(=O)c1ccc(Cn2c(=S)[nH]c3ccccc3c2=O)cc1	-1	0	-7	1	21*	i	20*	-11
COc1ccc(COCC(CC(C)C)N2CCN(C(=O)c3cccc(C(F)(F)F)c3)CCC2=O)cc1 (stereo unspecified)	13	0	-4	-10	-7	i	/	/
